Unmarked numbers belong to inactive results. Results filed as inconclusive are left out. Active and inactive are the calls of the source. Unless noted, calls follow the shape of the dose curve; as a rule, active = well fitted curve in the direction sought with a large enough effect in the repeat runs; inconclusive = weak or mixed curves; inactive = no such curve, though single readings can be large; an effect the other way counts as inactive or inconclusive.

Drawing on PubChem BioAssay (Tox21), this text covers Potency and outcome for eight compounds.

Experiment [1] is described as follows: A CellTox Green Cytotoxicity Assay to monitor cytotoxicity in HepG2 cells - 16 hour (AID 1224876). Also: nearly all actives have a fitted effect of over 45% in size. Put shortly:
(§1)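 Nonlytic assay: viable cells exclude the dye, so fluorescence scales with cell death. HepG2 at 600 cells/well, compounds added after 5 h, signal read across 40 h.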

A short description of experiment [2]: A CellTox Green Cytotoxicity Assay to monitor cytotoxicity in HepG2 cells - 24 hour (AID 1224878). Also: nearly all actives have a fitted effect of over 45% in size. Put shortly:
as §1

A short description of experiment [3]: A CellTox Green Cytotoxicity Assay to monitor cytotoxicity in HepG2 cells - 40 hour (AID 1224879). Also: nearly all actives have a fitted effect of over 40% in size. Put shortly: as §1
A short description of experiment [4]: qHTS RealTime-Glo MT Cell Viability Assay in HEK293 cells - 0 hour (AID 1224880). Also: top concentration of the series differs between compounds; nearly all actives have a fitted effect of over 45% in size. Put shortly: (§2)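 Tox21 screen in HEK293 using RealTime-Glo MT chemistry, with cells and reagent co-dispensed. Luminescence proportional to viable cell number was captured at intervals during 40 h compound exposure at 37 C.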
In general terms: qHTS replaces the single test concentration by a dilution series.

The nature of experiment [5]: A CellTox Green Cytotoxicity Assay to monitor cytotoxicity in HEK293 cells - 32 hour (AID 1224881). Also: nearly all actives have a fitted effect of over 40% in size. Also: potency is read from the fitted curve at half-maximal effect. The essentials:
(§3)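 Seeding of HEK293 cells together with cytotoxicity dye preceded a 5 h incubation at 37 C/5% CO2. Test compounds in DMSO were then added and fluorescence monitored across 40 h.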

Experiment [6] is described as follows: A CellTox Green Cytotoxicity Assay to monitor cytotoxicity in HepG2 cells - 0 hour (AID 1224882). Also: nearly all actives have a fitted effect of over 35% in size. The essentials: as §1
A short description of experiment [7]: A CellTox Green Cytotoxicity Assay to monitor cytotoxicity in HepG2 cells - 32 hour (AID 1224883). Also: nearly all actives have a fitted effect of over 50% in size. The essentials: as §1
Experiment [8] can be described thus: A CellTox Green Cytotoxicity Assay to monitor cytotoxicity in HEK293 cells - 8 hour (AID 1224884). Also: nearly all actives have a fitted effect of over 35% in size. The essentials: as §3
The nature of experiment [9]: qHTS RealTime-Glo MT Cell Viability Assay in HepG2 cells - 16 hour (AID 1224885). Also: nearly all actives have a fitted effect of over 50% in size. Put shortly:
(§4)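 Cells + NanoLuc/prosubstrate dispensed (600 cells/well) → 5 h at 37 C/5% CO2 → compounds in DMSO transferred → 40 h incubation at 37 C, luminescence read at 0, 8, 16, 24, 32, 40 h.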

Experiment [10] is described as follows: qHTS RealTime-Glo MT Cell Viability Assay in HEK293 cells - 24 hour (AID 1224886). Also: top concentration of the series differs between compounds; nearly all actives have a fitted effect of over 50% in size. The essentials: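 Tox21 10K qHTS, HEK293, 600 cells/well, RealTime-Glo reagent co-dispensed with cells; 5 h preincubation, compound by pintool, 37 C, luminescence at 0–40 h.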
Experiment [11] is described as follows: qHTS RealTime-Glo MT Cell Viability Assay in HEK293 cells - 8 hour (AID 1224887). Also: top concentration of the series differs between compounds; nearly all actives have a fitted effect of over 50% in size. Put shortly:
as §2

The nature of experiment [12]: A CellTox Green Cytotoxicity Assay to monitor cytotoxicity in HEK293 cells - 16 hour (AID 1224888). Also: nearly all actives have a fitted effect of over 35% in size. Also: potency is read from the fitted curve at half-maximal effect. Put shortly:
as §3

Experiment [13] can be described thus: qHTS RealTime-Glo MT Cell Viability Assay in HepG2 cells - 0 hour (AID 1224889). Also: nearly all actives have a fitted effect of over 50% in size. Put shortly:
as §4

Experiment [14] is described as follows: A CellTox Green Cytotoxicity Assay to monitor cytotoxicity in HepG2 cells - 8 hour (AID 1224890). Also: nearly all actives have a fitted effect of over 45% in size. Put shortly: as §1
A short description of experiment [15]: qHTS assay to identify small molecule antagonists of the estrogen receptor alpha (ER-alpha) signaling pathway using the BG1 cell line in the presence of 0.1 nM 17-beta-estradiol - cell viability counter screen (AID 1259241). Also: nearly all actives have a fitted effect of over 40% in size. The essentials:
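Cells were plated and left 24 hr, compounds in DMSO were pinned in, 17beta-estradiol was added to 0.1 nM final, and after 22 hr CellTiter-Fluor reagent was added for 30 min before fluorescence was read.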

Experiment [16] in a line: qHTS assay to identify small molecule antagonists of the androgen receptor (AR) signaling pathway using the MDA cell line in the presence of 0.5 nM R1881 - cell viability counter screen (AID 1259242). Also: nearly all actives have a fitted effect of over 45% in size. Put shortly: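 R1881 at 0.5 nM final stimulated MDA-kb2 cells during 16 hr compound treatment at 37C. Cytotoxicity read: CellTiter-Fluor fluorescence after 30 min.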
Experiment [17] in a line: qHTS assay to identify small molecule phospholipidosis (PLD) inducers (AID 1259344; active = well fitted curve in the direction sought with a large enough effect; an effect the other way counts as inactive or inconclusive). The essentials: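 Phospholipidosis is scored by imaging LipidTOX-stained pits in HepG2 cells exposed to compound for 24 h at 37 C; pit counts and integrated intensities per well and per cell serve as outputs.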
A short description of experiment [18]: qHTS RealTime-Glo MT Cell Viability Assay in HepG2 cells - 32 hour (AID 1224877). Also: nearly all actives have a fitted effect of over 55% in size. The essentials:
as §4

The target in experiment [19] is Estrogen receptor (Homo sapiens) (UniProt P03372). Kind of experiment: qHTS assay to identify small molecule antagonists of the estrogen receptor alpha (ER-alpha) signaling pathway using the BG1 cell line in the presence of 0.1 nM 17-beta-estradiol (AID 1259244). Also: nearly all actives have a fitted effect of over 50% in size. Put shortly:
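VM7Luc4E2; 4xERE-luciferase; 0.1 nM E2 final; 22 h co-incubation, 37C; ONE-Glo luminescence after 30 min at room temperature.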

The target of experiment [20] is Androgen receptor (Homo sapiens) (UniProt P10275). Briefly: qHTS assay to identify small molecule antagonists of the androgen receptor (AR) signaling pathway using the MDA cell line in the presence of 0.5 nM R1881 (AID 1259243). Also: nearly all actives have a fitted effect of over 50% in size. The essentials:
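We exposed MDA-kb2 cells to compounds under 0.5 nM R1881 stimulation for 16 hr at 37C and quantified MMTV-driven luciferase by luminescence.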

Estrogen receptor (Homo sapiens), sequence (P03372 whole entry, looked up): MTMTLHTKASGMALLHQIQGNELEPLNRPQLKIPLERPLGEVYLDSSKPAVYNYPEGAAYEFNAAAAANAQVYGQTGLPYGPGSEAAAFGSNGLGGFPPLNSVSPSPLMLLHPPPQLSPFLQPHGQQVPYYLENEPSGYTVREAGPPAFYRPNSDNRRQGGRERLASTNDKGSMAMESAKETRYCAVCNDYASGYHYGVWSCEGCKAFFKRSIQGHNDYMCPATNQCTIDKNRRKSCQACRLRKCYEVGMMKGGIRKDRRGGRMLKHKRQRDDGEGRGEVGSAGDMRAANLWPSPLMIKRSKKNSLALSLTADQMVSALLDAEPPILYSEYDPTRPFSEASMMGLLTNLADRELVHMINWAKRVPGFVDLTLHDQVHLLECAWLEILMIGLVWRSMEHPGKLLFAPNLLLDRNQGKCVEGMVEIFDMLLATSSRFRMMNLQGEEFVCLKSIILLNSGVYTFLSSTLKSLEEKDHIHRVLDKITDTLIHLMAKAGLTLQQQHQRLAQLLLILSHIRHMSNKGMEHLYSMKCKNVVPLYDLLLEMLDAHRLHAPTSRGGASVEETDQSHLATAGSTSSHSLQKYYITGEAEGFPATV
Androgen receptor (Homo sapiens), sequence (P10275 whole entry, looked up): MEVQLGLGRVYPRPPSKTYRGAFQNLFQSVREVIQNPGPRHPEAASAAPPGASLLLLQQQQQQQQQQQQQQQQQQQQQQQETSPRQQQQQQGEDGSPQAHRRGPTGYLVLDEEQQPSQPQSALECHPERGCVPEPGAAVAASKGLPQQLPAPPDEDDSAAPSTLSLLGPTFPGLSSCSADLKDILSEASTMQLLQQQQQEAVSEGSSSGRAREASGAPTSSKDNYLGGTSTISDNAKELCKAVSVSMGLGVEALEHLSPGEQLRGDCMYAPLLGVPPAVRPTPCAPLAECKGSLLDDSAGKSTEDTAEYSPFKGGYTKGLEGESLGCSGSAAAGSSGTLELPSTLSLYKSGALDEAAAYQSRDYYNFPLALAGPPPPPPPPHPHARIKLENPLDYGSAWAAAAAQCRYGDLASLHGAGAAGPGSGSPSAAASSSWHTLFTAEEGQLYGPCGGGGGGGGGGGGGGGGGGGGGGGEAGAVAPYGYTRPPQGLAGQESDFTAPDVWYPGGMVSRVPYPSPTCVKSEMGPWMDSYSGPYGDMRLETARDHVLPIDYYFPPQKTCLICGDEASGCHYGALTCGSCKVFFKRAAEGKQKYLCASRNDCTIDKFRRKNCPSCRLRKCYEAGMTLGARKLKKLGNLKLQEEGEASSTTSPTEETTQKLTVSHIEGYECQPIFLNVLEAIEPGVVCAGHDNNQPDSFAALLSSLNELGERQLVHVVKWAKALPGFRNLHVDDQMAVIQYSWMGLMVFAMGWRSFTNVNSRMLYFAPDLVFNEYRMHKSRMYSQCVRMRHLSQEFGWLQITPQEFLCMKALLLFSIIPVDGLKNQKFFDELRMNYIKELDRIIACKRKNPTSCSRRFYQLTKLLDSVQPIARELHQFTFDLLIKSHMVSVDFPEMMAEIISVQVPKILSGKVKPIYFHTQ

As for `Cc1ccc2c(c1)C(=O)c1ccccc1C2=O`, the Potency entry in experiment [1], in [2], in [3], in experiment [4], in experiment [5] and in [6] was “inactive” in each case. Further, the Potency result in experiment [7], in [8], in experiment [10], in experiment [11], in experiment [12] and in [13] was “inactive” in each case. The Potency entry in experiment [14] is “inactive”. For the same compound, the call in experiment [9], in experiment [15] and in experiment [16] was inactive.

As to `c1ccc2c(CC3=NCCN3)cccc2c1`, the Potency entry in experiment [1], in experiment [2], in [3], in [4], in [5] and in [6] was “inactive” in each case. The Potency entry in experiment [7], in experiment [8], in experiment [10], in experiment [11], in experiment [12] and in [13] was “inactive” throughout. In experiment [14], the Potency entry is “inactive”. The result in experiment [9], in experiment [15], in [16] and in [17] was inactive.

As for `C=CCCCCCCCCC(=O)OCCCC`, the Potency entry in experiment [1], in [4], in [5], in [6], in experiment [8] and in experiment [10] was “inactive” in each case. In addition, the Potency result in experiment [11], in experiment [12], in [13] and in experiment [14] was “inactive” throughout. Moreover, the call in experiment [18], in experiment [9], in [15] and in experiment [19] was inactive.

On to `OCC1(CO)COCOC1`, for which the Potency result in experiment [1], in [4], in [5], in [8], in [10] and in experiment [11] was “inactive” each time. The Potency entry in experiment [12], in experiment [13] and in experiment [14] was “inactive” throughout. In addition, the outcome in experiment [18], in [9], in experiment [15] and in experiment [16] was inactive.

`Nc1nc(-c2ccccc2)c(Br)c(=O)[nH]1`: the Potency entry in experiment [1], in experiment [3], in experiment [4], in [5], in [6] and in experiment [10] was “inactive” each time. Also, the Potency result in [11], in experiment [12], in [13] and in experiment [20] was “inactive” in each case. Moreover, the result in [18], in [9], in experiment [15], in [16], in [19] and in experiment [17] was inactive.

Turning to `COC(=O)CCCCC(=O)O`, the Potency entry in experiment [1], in experiment [2], in experiment [4], in experiment [5], in experiment [6] and in experiment [8] was “inactive” each time. The Potency entry in experiment [10], in experiment [11], in [12], in experiment [13] and in experiment [14] was “inactive” throughout. In addition, the call in [18], in experiment [9], in experiment [15], in [16] and in experiment [19] was inactive.

With `O=C(CCCCC(=O)Nc1c(I)cc(I)c(C(=O)O)c1I)Nc1c(I)cc(I)c(C(=O)O)c1I`, the Potency entry in experiment [1], in experiment [2], in [4], in experiment [5], in experiment [6] and in experiment [8] was “inactive” throughout. The Potency result in experiment [10], in experiment [11], in experiment [12], in [13] and in [14] was “inactive” each time. Besides, the outcome in experiment [18], in experiment [9], in experiment [15], in experiment [16], in experiment [19] and in experiment [17] was inactive.

With `CCCC(=O)OC/C=C(\C)CCC=C(C)C`, the Potency entry in experiment [1], in experiment [2], in experiment [4], in [6], in experiment [7] and in [10] was “inactive” in each case. The Potency entry in experiment [11], in experiment [13] and in experiment [14] was “inactive” in each case. The compound was called inactive in experiment [18], in [9], in experiment [15] and in [16]. Moreover, the Potency is 49 µM (active) in experiment [5] and 54.9 µM (active) in experiment [12].
